Compound activity (PubChem)
TRHR agonist: TRH receptor (human) agonism; P34981; TRHR cells, calcium flux fluo-8, FDSS agonist mode; 360,000 tested, 0.18% active; activation, % at 2 µM; further: 0% is about no effect
Target sequence (P34981 whole entry, looked up): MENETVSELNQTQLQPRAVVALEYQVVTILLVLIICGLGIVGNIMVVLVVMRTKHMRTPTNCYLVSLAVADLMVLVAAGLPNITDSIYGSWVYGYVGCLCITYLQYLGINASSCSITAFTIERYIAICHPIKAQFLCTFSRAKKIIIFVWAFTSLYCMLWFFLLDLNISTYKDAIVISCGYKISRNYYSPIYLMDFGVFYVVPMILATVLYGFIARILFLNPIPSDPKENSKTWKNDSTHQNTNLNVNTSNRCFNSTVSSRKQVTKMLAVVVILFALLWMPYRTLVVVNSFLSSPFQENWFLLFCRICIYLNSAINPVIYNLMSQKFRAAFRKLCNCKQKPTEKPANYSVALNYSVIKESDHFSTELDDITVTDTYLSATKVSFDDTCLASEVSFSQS
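In this calcium-flux screen, cells bearing human TRHR are dye-loaded with fluo-8, baselined for 10 cycles, then exposed to library compounds; positive kinetic calcium responses during the agonist phase mark hits, with TRH as control.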
D1 antagonist: antagonists of human D1 dopamine receptor; P21728; HEK293 TREx D1 cells, calcium flux, dopamine EC80; hits give low values; activity change, negative = inhibition, % at 10 µM; 360,000 tested, 3.2% active; AID 504652; in the data active means activity change below about -30%; further: on the % scale 0 is the no-effect control and ±100 the full control effect
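Calcium flux readout: force-coupled, inducible Hek293 Trex D1 line, cells induced overnight at 30 C with tetracycline, dye-loaded 30–90 min at RT. Antagonism scored against EC80 dopamine challenge given 180 s after compound.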
D1 PAM: potentiators of human D1 dopamine receptor; HEK293 TREx D1 cells, calcium flux, dopamine EC20 potentiation; AID 504651; potentiation, % at 10 µM; P21728; 360,000 tested, 0.036% active; in the data active means potentiation above about 30%; further: 0% is about no effect
TRHR PAM: TRH receptor (human) allosteric enhancement; TRHR cells, fluo-8 calcium fluorescence, EC20 TRH enhancement; enhancement, % at 2 µM; 360,000 tested, 0.66% active; in the data active means enhancement above about 30%; further: 0% is about no effect
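TRHR-expressing cells loaded with fluo-8 calcium dye were read kinetically (ex 480/em 530) during compound addition, then stimulated with an EC20 of TRH (10 nM final). Enhancement of the Gq-mediated intracellular calcium response was scored.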
D1 agonist: human D1 receptor agonism; P21728; HEK293 T-REx D1 cells, calcium flux, agonist mode; activation, % at 2 µM; 360,000 tested, 1% active; AID 504660; further: 0% is about no effect
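Inducible HEK293 T-REx D1 cells, force-coupled to calcium signalling, were plated at 4000 cells/well with tetracycline and held overnight at 30 C. After no-wash calcium dye loading, compound-evoked calcium rise over 180 s flagged agonists.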
* = called active by the depositor; . = no result shown; ! = not active in a repeat. The list is not random: actives were taken first. Their share in the collection is about 4.7%. Unless noted, no stated cut-off is given here; in the data, active means activation above about 30%; inactive means the rest.

SMILES	TRHR agonist	D1 antagonist	D1 PAM	TRHR PAM	D1 agonist
CC(C)c1ccccc1NC(=O)CN1C(=O)c2ccccc2C1=O	0	6	4	2	4
CC(=O)Nc1ccc(NC(=O)COc2ccc(Br)cc2C)cc1	0	-18	6	2	6
COc1ccc(CCN2CCC(CNC(=O)c3cnn(-c4ccc(C)cc4)c3C3CCN(C(=O)OC(C)(C)C)CC3)CC2)cc1	-1	-29	-7	13	58*
CCOC(=O)c1sc(N/N=C/c2ccc(N(C)C)cc2)nc1C	1	-47*	-11	-9	0
O=C(Nc1ccc2c(c1)OCO2)N1CCN(c2ccccc2)CC1	0	0	-4	2	1
CCN(C(=O)COC(=O)c1oc2ccc(OC)cc2c1C)C1CCS(=O)(=O)C1 (stereo not drawn)	0	-9	7	-7	4
COc1ccc(-n2c(-c3ccccc3F)nc3c(cnn3-c3ccc(C)cc3)c2=O)cc1	1	-31*	-1	8	6
O=C(Oc1ccccc1F)c1nc(SCc2ccc(F)cc2)ncc1Cl	-1	-14	-2	-1	-1
O=C(CCc1nc2ccccc2c(=O)[nH]1)NNC(=O)COc1cccc(F)c1	0	-10	.	1	3
O=C(c1ccc(Cn2cc(Br)cn2)cc1)N1N=C(C(F)F)CC1(O)C(F)F (stereo not drawn)	1	71	-2	6	48*
CC(C)(C)OC(=O)N1CCC(c2c(C(=O)Nc3ccc4c(c3)OCCO4)cnn2-c2ccccc2)CC1	0	-30*	-8	6	2
Cc1nc2nc(CNC(=O)c3cccc(F)c3)nn2c(C)c1CCC(=O)Nc1cccc(Cl)c1	-1	-2	-1	-3	9
Cc1cccc(N/C=C(\[N+](=O)[O-])S(=O)(=O)c2ccccc2)c1	1	4	-4	-3	1
COc1cc(N2CCCC2)c(OC)cc1/C=C(/C#N)c1cccc(F)c1	16	3	-4	-1	56*
COC(CN(C)C(=O)c1cn(C)c2ccc(S(=O)(=O)N(C)C3CCCCC3)cc2c1=O)OC	0	-1	-5	31*	1
Cc1ccc(NC(=O)CNCC2CCCCC2)cc1S(=O)(=O)N(C)C	0	-8	-4	1	5
COc1ccc(CCNCc2ccc(OCc3ccc(Cl)nc3)c(OC)c2)cc1OC	4	-8	-7	0	59*
COc1ccc(C2NC(=O)NC(C)=C2C(=O)Nc2cc(C)cc(C)c2)c(OC)c1 (stereo not drawn)	0	-2	1	-5	1
COc1ccc(C(=O)Nc2cnc3ccccn3c2=O)cc1	0	-77*!	0	-7	2
c1ccc(-n2cnc3cc(NCc4ccncc4)ccc32)cc1	0	-39*	-4	1	10
COCCN(C(=O)COC(=O)c1cc2c(s1)CCCC2)c1c(N)n(Cc2ccccc2)c(=O)[nH]c1=O	0	3	-5	-5	-2
O=C(NC1CCN(Cc2ccccc2)CC1)c1cccc(OC(F)F)c1	0	-33*	-11	27	8
CCCn1ccc2c(OCC(=O)Nc3cc(C)ccc3C)cccc2c1=O	0	.	-4	23	46*
O=C(Nc1cccc(-c2nc3ccccc3o2)c1)c1cccc2c(Cl)cccc12	1	-11	-5	-2	-1
COc1ccc(NC(=O)CSc2ncccc2C(=O)OC(C)C)cc1OC	0	-37*	-8	11	26
SMILES	TRHR agonist	D1 antagonist	D1 PAM	TRHR PAM	D1 agonist
CCC(C(=O)OCC(=O)N1CCN(S(=O)(=O)c2ccc(C)cc2C)CC1)c1ccccc1 (stereo not drawn)	1	-3	.	-5	49*
Cc1ccc2c(c1)c1c(c(=O)n(Cc3ccccc3)c(=O)n1CC(=O)Nc1ccccc1F)n2C	0	13	0	5	0
COc1ccc(C2N3CC4(C)CN2CC(c2ccccc2)(C3)C4=O)cc1OC (stereo not drawn)	1	10	1	0	0
O=C(COc1ccc(F)cc1)Nc1c(C(=O)N2CCC(N3CCCCC3)CC2)oc2ccccc12	0	-35*	-4	0	4
CCc1cc(=O)oc2cc(OCC(=O)NCCCn3ccnc3)ccc12	0	-37*	-3	-4	3
O=C(/C=C/c1ccco1)Nc1cccc(C(=O)Nc2ccccc2C(=O)O)c1	-1	-3	-1	-3	1
COc1ccc(-c2cc(C(=O)N3CCOCC3)no2)cc1OC	0	-32*	-11	-10	3
O=C(O)CCc1nn2cc(-c3ccccc3)nc2[nH]c1=O	0	-79*	-5	-1	1
COC(=O)[C@@H](N)CS	0	-9	5	1	1
S=C(NCc1ccc(Cl)cc1)Nc1ccncc1	0	-43*	-6	-12	26
CCOC(=O)c1c(NC(C)=O)c2c3c(sc2n1Cc1nc(-c2ccccc2OCC)oc1C)CCCC3	0	5	-7	-19	0
COc1ccc(-n2cc(-c3ccccc3)c3c(N4CCN(CCO)CC4)ncnc32)cc1	4	-36*	-13	-2	17
COc1ccc(/C=C/C(=O)N2c3ccccc3Sc3ccc(C(F)(F)F)cc32)cc1	0	-40*	-8	34*	13
COc1ccc(-c2cc(C(=O)OCC(=O)N(C)C3CCS(=O)(=O)C3)c3ccccc3n2)cc1OC (stereo not drawn)	-1	-4	-1	0	1
COc1ccc(CCNCc2ccc(OCc3ccccc3)cc2)cc1	1	19	3	7	61*
CC1Sc2ccc(S(=O)(=O)CCC(=O)N3CCN(c4cccc(Cl)c4)CC3)cc2NC1=O (stereo not drawn)	-1	-42*	5	0	10
CCOC(=O)N1CCN(/C=C(\C#N)c2nc3ccccc3s2)CC1	5	-8	-3	-10	32*
Cc1cccc(NC(=S)NCCC(C)C)c1	-1	0	-5	10	227*
COc1ccc(CNC(=O)c2cnc(N3CCCC3)nc2C)cc1	0	-44*	1	-2	-1
O=C(CN1C(=O)S/C(=C/c2ccccn2)C1=O)N1CCOCC1	2	-1	3	3	3
O=C1CCC/C(=N/NC(=O)c2sc3ccccc3c2Cl)C1	39*	-5	-10	4	81*
COc1ccc(N2CCN(S(=O)(=O)c3ccc4c(c3)NC(=O)C(C)S4)CC2)cc1 (stereo not drawn)	1	-38*	2	-3	14
CN(C)c1ccc(S(=O)(=O)N2CCCCC2)cc1NC(=O)CN1C(=O)NC(C)(c2ccccc2)C1=O (stereo not drawn)	0	3	0	6	3
C=C(C)C(=O)Nc1cccc(C2=NOC3(C2)C[C@@H](C(N)=O)N(C(=O)c2ccc(OC)cc2)C3)c1 (stereo partly drawn)	0	-33*	-7	6	1
Oc1ccc(Cl)cc1CNCc1ccc(Cl)cc1	1	18	1	-1	21
COc1cc(N2N=C(c3ccccc3)CC2c2ccccc2)c(C=O)cc1C=O (stereo not drawn)	0	12	1	0	-2
